± gives the standard deviation.
Legend:
Conditions in all cases: modulator concentration 10 µM
[1] = system: RAW-Dual (murine macrophage reporter line); assay: NF-kB reporter (SEAP) activity fold change vs agonist alone; higher = enhanced NF-kB activity
Procedure, shortened: (§1)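 Overnight stimulation with a PRR agonist followed pre-incubation for 1 hour at 37 °C with compound at 10 μM final. This was done in RAW-Dual murine macrophage reporter cells seeded at 50 000 per well in 384-well plates. NF-κB (SEAP, QUANTI-Blue absorbance at 620 nm) and IRF (Lucia luciferase, QUANTI-Luc luminescence) were read from the supernatant. Each reporter's fold change relative to the mean agonist-only control on the same plate was averaged over replicate plates.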

[2] = system: RAW-Dual (murine macrophage reporter line); assay: IRF reporter (Lucia luciferase) activity fold change vs agonist alone; higher = enhanced IRF activity
Procedure, shortened: as §1

[3] = system: RAW-Dual (murine macrophage reporter line); assay: viability score (confluency relative to resting cells, overnight) (fraction); higher = more viable, active = viable (0.7 or more)
Procedure, shortened: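 RAW-Dual macrophages in 384-well plates were exposed overnight to compound at 10 μM final. Confluency was imaged with IncuCyte, and two confluency masks were generated with IncuCyte software over all imaged wells. The viability score is confluency expressed relative to resting cells. Compounds were called viable if both masks exceeded 70% of resting cells.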

[4] = agonist: CpG ODN 1826 0.5 ug/mL

Structure (SMILES) | NF-kB reporter [1, 4] | NF-kB reporter ([1]; agonist: LPS 0.1 ug/mL) | NF-kB reporter ([1]; agonist: MPLA […]) | IRF reporter ([2]; agonist: 3'3'-cGAMP 10 ug/mL) | IRF reporter ([2]; agonist: LPS 0.1 ug/mL) | IRF reporter ([2]; agonist: MPLA […]) | viability score [3]
CC(C(=O)N1CCN(S(=O)(=O)C2CC2)CC1)n1nc2c(cc1=O)CCC2 (stereo not given) | 0.928 ± 0.086 | 1.06 ± 0.095 | 0.934 ± 0.082 | 0.977 ± 0.091 | 0.964 ± 0.1 | 0.904 ± 0.19 | 1.01 (active)
CC12CCC(=O)C=C1C=CC1C2CCC2(C)C1CCC21CCC(=O)O1 (stereo not given) | 0.781 ± 0.19 | 0.958 ± 0.084 | 0.93 ± 0.059 | 0.963 ± 0.034 | 1.1 ± 0.21 | 1.06 ± 0.12 | 1.01 (active)
Cc1ccc(S(=O)(=O)Nc2cc(-c3c(O)ccc4ccccc34)c(O)c3ccccc23)cc1 | 0.941 ± 0.073 | 0.994 ± 0.076 | 1.16 ± 0.11 | 0.337 ± 0.015 | 0.808 ± 0.047 | 0.611 ± 0.075 | 0.956 (active)
CCOc1nc2cccc(C(=O)OC(C)OC(=O)OC3CCCCC3)c2n1Cc1ccc(-c2ccccc2-c2nnn[nH]2)cc1 (stereo not given) | 0.672 ± 0.089 | 0.762 ± 0.062 | 0.976 ± 0.092 | 1.1 ± 0.051 | 1.31 ± 0.089 | 1.47 ± 0.13 | 1.02 (active)
CN1CCN(c2ccc(-c3cccc(NC(=O)COc4ccc(Cl)cc4Cl)c3)nn2)CC1 | 0.46 ± 0.09 | 0.922 ± 0.086 | 1 ± 0.13 | 0.65 ± 0.043 | 1.16 ± 0.18 | 1.12 ± 0.29 | 0.982 (active)
COc1cc(C2C(C(=O)c3ccccc3)=C(O)C(=O)N2c2cccnc2)ccc1O (stereo not given) | 0.915 ± 0.14 | 0.595 ± 0.13 | 0.582 ± 0.1 | 0.758 ± 0.068 | 0.849 ± 0.074 | 0.785 ± 0.13 | 0.97 (active)
CC1=NN(c2ccc(S(N)(=O)=O)cc2)C(=O)C1=Cc1ccc(N(C)C)cc1 | 1.02 ± 0.15 | 0.967 ± 0.063 | 0.947 ± 0.04 | 0.794 ± 0.2 | 0.899 ± 0.052 | 0.892 ± 0.06 | 1 (active)
Cc1ccc2c(c1)C1(c3ccccc3)Nc3ccc(C)cc3C1(c1ccccc1)N2 (stereo not given) | 0.878 ± 0.082 | 0.904 ± 0.078 | 0.86 ± 0.085 | 0.864 ± 0.071 | 0.996 ± 0.14 | 0.969 ± 0.19 | 1.02 (active)
CC(N)C12CC3CC(CC(C3)C1)C2 (stereo not given) | 0.979 ± 0.045 | 0.933 ± 0.14 | 1.06 ± 0.058 | 1.02 ± 0.056 | 1.12 ± 0.2 | 1.24 ± 0.37 | 1.01 (active)
COc1ccc(OC)c2sc(NC(=O)C(C)C)nc12 | 0.97 ± 0.075 | 1.02 ± 0.059 | 1 ± 0.031 | 0.837 ± 0.06 | 0.885 ± 0.11 | 0.828 ± 0.14 | 0.993 (active)
OCCSCCc1ccncc1 | 1.03 ± 0.083 | 1.05 ± 0.086 | 1.01 ± 0.047 | 1.02 ± 0.23 | 0.995 ± 0.07 | 1.02 ± 0.17 | 1 (active)
Cc1cn(-c2cc(NC(=O)c3ccc(C)c(Nc4nccc(-c5cnccn5)n4)c3)cc(C(F)(F)F)c2)cn1 | 0.892 ± 0.22 | 1.17 ± 0.059 | 0.982 ± 0.063 | 0.867 ± 0.032 | 0.943 ± 0.11 | 1.19 ± 0.33 | 0.988 (active)
Cc1cc(N2CCCCC2)nc2ccccc12 | 0.493 ± 0.041 | 0.701 ± 0.056 | 0.73 ± 0.093 | 0.982 ± 0.032 | 1.03 ± 0.098 | 1.21 ± 0.17 | 0.293 (inactive)
Cc1ccc(-c2cc(C(F)(F)F)n3nc(C(=O)NCCCN4CCOCC4)cc3n2)cc1 | 0.995 ± 0.083 | 1.06 ± 0.098 | 0.983 ± 0.082 | 0.968 ± 0.024 | 1.31 ± 0.22 | 1.13 ± 0.22 | 1.01 (active)
COc1cc(Cl)cc(C=NNC(=O)c2cc(C)n[nH]2)c1O | 1.16 ± 0.09 | 0.793 ± 0.038 | 0.943 ± 0.082 | 0.785 ± 0.066 | 1.46 ± 0.088 | 1.62 ± 0.14 | 0.968 (active)
CCOc1ccc(-c2ccc(=O)n(CCNS(=O)(=O)CCc3ccccc3)n2)cc1 | 1.08 ± 0.081 | 1.22 ± 0.13 | 1.06 ± 0.083 | 1.2 ± 0.078 | 0.984 ± 0.07 | 1.3 ± 0.27 | 0.995 (active)
Cc1sccc1-c1csc(Nc2cccnc2)n1.Cl | 0.603 ± 0.028 | 0.918 ± 0.075 | 1.16 ± 0.21 | 0.6 ± 0.029 | 1.19 ± 0.23 | 1.62 ± 0.53 | 0.902 (active)
CC(=O)N1CCc2ccc(NC(=O)C3(c4ccccc4)CCOCC3)cc2C1 | 0.91 ± 0.063 | 1 ± 0.082 | 1.4 ± 0.075 | 1.22 ± 0.06 | 1.28 ± 0.24 | 1.31 ± 0.54 | 0.979 (active)

Structure (SMILES) | NF-kB reporter [1, 4] | NF-kB reporter ([1]; agonist: LPS 0.1 ug/mL) | NF-kB reporter ([1]; agonist: MPLA […]) | IRF reporter ([2]; agonist: 3'3'-cGAMP 10 ug/mL) | IRF reporter ([2]; agonist: LPS 0.1 ug/mL) | IRF reporter ([2]; agonist: MPLA […]) | viability score [3]
C=Cc1c(C)c2cc3nc(cc4[nH]c(cc5nc(cc1[nH]2)C(C)=C5CCC(=O)O)c(CCC(=O)OC)c4C)[C@@]1(C)C3=CC=C(C(=O)OC)[C@H]1C(=O)OC | 0.419 ± 0.077 | 0.077 ± 0.012 | 0.123 ± 0.0057 | 0.0175 ± 0.0038 | 0.0424 ± 0.018 | 0.0518 ± 0.015 | 0.344 (inactive)
O=C(Nc1cc(C(F)(F)F)cc(C(F)(F)F)c1)c1ccc([N+](=O)[O-])cc1 | 0.977 ± 0.09 | 1.03 ± 0.14 | 1.02 ± 0.063 | 0.998 ± 0.03 | 1.42 ± 0.14 | 1.05 ± 0.075 | 1.01 (active)
Cc1cc(C(=O)NNCc2ccccc2)no1 [Prestw-795] | 1.09 ± 0.18 | 1.18 ± 0.11 | 0.992 ± 0.076 | 0.958 ± 0.026 | 1.06 ± 0.24 | 1.29 ± 0.14 | 0.997 (active)
CC(=O)c1cc2c(o1)C(=O)c1ccccc1C2=O | 1.19 ± 0.28 | 1.36 ± 0.068 | 1.31 ± 0.1 | 0.995 ± 0.035 | 1.12 ± 0.16 | 1.18 ± 0.27 | 0.995 (active)
O=C(O)c1cc(O)ccc1O | 0.972 ± 0.11 | 1.03 ± 0.055 | 0.977 ± 0.023 | 1.03 ± 0.078 | 0.969 ± 0.032 | 0.932 ± 0.11 | 0.996 (active)
Cn1nccc1C(=O)N1CCC(O)(C(F)(F)F)CC1 | 1.22 ± 0.29 | 0.996 ± 0.082 | 1.01 ± 0.078 | 0.92 ± 0.033 | 1.14 ± 0.13 | 1.3 ± 0.19 | 0.997 (active)
Cl.N=C(N)NCCC[C@H](N)C(=O)O | 1.12 ± 0.27 | 0.995 ± 0.08 | 1.03 ± 0.081 | 0.896 ± 0.036 | 1.38 ± 0.15 | 1.2 ± 0.23 | 1.01 (active)
CCN1C(C)=C(C(=O)OC)C(c2ccc([N+](=O)[O-])cc2)C(C(=O)OC)=C1C | 1.17 ± 0.11 | 0.868 ± 0.079 | 0.991 ± 0.049 | 0.981 ± 0.037 | 0.954 ± 0.044 | 0.961 ± 0.1 | 0.994 (active)
Cc1cc(-c2ccc(NC(=O)c3ccc([N+](=O)[O-])cc3)c(C)c2)ccc1NC(=O)c1ccc([N+](=O)[O-])cc1 | 0.994 ± 0.067 | 0.988 ± 0.06 | 0.928 ± 0.064 | 0.966 ± 0.057 | 1.26 ± 0.08 | 1.15 ± 0.27 | 0.999 (active)
COc1ccc(OC2CCN(C(=O)C3CCOC3)C2)nn1 (stereo not given) | 0.955 ± 0.12 | 1.04 ± 0.1 | 0.949 ± 0.11 | 1 ± 0.083 | 1.12 ± 0.072 | 1.23 ± 0.14 | 0.999 (active)
CCC(=O)Nc1ccc(C(=O)NN=Cc2ccc(C#N)cc2)cc1 | 1.04 ± 0.094 | 1.03 ± 0.081 | 0.913 ± 0.064 | 0.972 ± 0.03 | 1.53 ± 0.22 | 1.11 ± 0.23 | 1.01 (active)
CCCCc1nc(Cl)c(CO)n1Cc1ccc(-c2ccccc2-c2nnn[nH]2)cc1 [Prestw-1433] | 1.2 ± 0.29 | 1.08 ± 0.054 | 1.02 ± 0.065 | 0.944 ± 0.034 | 1.29 ± 0.14 | 1.32 ± 0.19 | 1 (active)
Cc1ccc([N+](=O)[O-])cc1S(=O)(=O)N(C)C | 1.05 ± 0.17 | 0.949 ± 0.077 | 1 ± 0.1 | 1.06 ± 0.037 | 1.09 ± 0.26 | 1.2 ± 0.12 | 1 (active)
Cc1ccc(NS(=O)(=O)c2cc3c4c(cccc4c2)C(=O)NC3=O)cc1C | 0.535 ± 0.034 | 0.381 ± 0.03 | 0.875 ± 0.025 | 0.532 ± 0.033 | 0.908 ± 0.092 | 0.815 ± 0.14 | 0.802 (active)
COC(=O)c1cc(OC)c(=O)c2c(OC)c(OC)ccc2c1 | 1.08 ± 0.33 | 0.981 ± 0.059 | 0.931 ± 0.1 | 0.743 ± 0.03 | 1.02 ± 0.22 | 0.884 ± 0.088 | 0.984 (active)
Oc1ccc(N=Cc2ccccc2)cc1 | 1.38 ± 0.18 | 1.2 ± 0.079 | 2.67 ± 0.18 | 0.605 ± 0.037 | 0.924 ± 0.082 | 1.58 ± 0.35 | 0.988 (active)
COc1ccc(C(=O)C=Cc2cc(OC)c(OC)cc2OC)c(OC)c1 | 0.958 ± 0.24 | 0.902 ± 0.13 | 0.839 ± 0.067 | 0.506 ± 0.013 | 1.15 ± 0.16 | 1.06 ± 0.17 | 1 (active)
